Assay outcomes deposited in PubChem by National Center for Advancing Translational Sciences (NCATS).
Shown are actives, neighbours in structure and some others; about 10% of the full set was active somewhere.
3T3 cytotox: cytotoxic compounds in NIH 3T3 cells; NIH 3T3 viability, CellTiter-Glo ATP luminescence, 48-72 h; Potency, µM (doses to about 96.7 µM), hits mostly inhibitors; hit rate 4.3% among 94,000; further: nearly all actives have a fitted effect of over 55% in size
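Cells were seeded at 400 per well, treated with pin-transferred compound, and kept 48 or 72 hr at 37 °C before CellTiter-Glo addition and luminescence imaging of cellular ATP.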
hNpr1 antagonist: blocks ANP-stimulated signaling of human Npr1 receptor | hit rate 1.6% among 76,000 | Potency, µM (doses to about 46.3 µM), hits mostly inhibitors | HEK293 hNpr1 GloSensor cGMP, ANP-stimulated luminescence; calls by dose curve; further: nearly all actives have a fitted effect of over 60% in size
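HEK293 cells stably expressing human Npr1 and cGMP GloSensor pGS-40F, loaded 2 h with 2% GloSensor reagent, given compound 30 min at room temperature. Luminescence read before and 20 min after 0.1 nM hNppA.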
Luciferase inh: blocks purified firefly luciferase enzyme activity. P08659. purified P. pyralis luciferase, luminescence, biochemical. Potency, µM (doses to about 115 µM), usual class: inhibitors. hit rate 2.5% among 76,000. AID 1347043; further: nearly all actives have a fitted effect of over 65% in size
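Biochemical qHTS: compound (6-point titration) added to 10uM D-luciferin plus 10uM ATP in Tris acetate pH 7.5 buffer with Mg, Tween-20 and BSA, then purified enzyme at 10nM; light output imaged.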
GPT2 inhibitor: GPT2 alanine aminotransferase inhibition; Q8TD30; Recombinant GPT2, coupled pyruvate oxidase/HRP Amplex Red fluorescence; Potency, µM (titrated, usually from 57.7 µM), most hits filed as inhibitors; hit rate 0.25% among 100,000; further: nearly all actives have a fitted effect of over 60% in size
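Fluorescence read-out: pyruvate from GPT2 turnover coupled to pyruvate oxidase, HRP and Amplex Red (0.2mM ThPP, 0.2U/mL PO and HRP, 50uM Amplex final). Substrates 250uM a-KG, 2mM L-alanine; enzyme 10ng/uL; 30 min RT.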
HEK293 tox: HEK 293 cell cytotoxicity. HEK 293 viability, ATP luminescence (CellTiter-Glo), 48-72 h. Potency, µM (doses to about 115 µM), actives largely listed as inhibitors. hit rate 6.6% among 94,000; further: nearly all actives have a fitted effect of over 60% in size
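Luminescence from cellular ATP, measured with CellTiter-Glo, indicates HEK 293 viability. Cells plated at 250 cells/well are treated with compound for 48 or 72 hr at 37 degree Celsius before reagent addition.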
Each line names hits and unclear results; the compound was inactive in the other large screens; ! = a repeat was not active. Unless noted, the call rests on the fitted dose curve; in most records, active means well fitted curve in the direction sought with a large enough effect; inconclusive means small, poorly fitted or top-dose-only effect, or another doubt; inactive means no such curve, though single readings can be large; an effect the other way counts as inactive or inconclusive.

CCOc1cccc(-c2nc(C(=O)Nc3ccc(OC)cc3)cs2)c1	3T3 cytotox inconclusive, Luciferase inh inconclusive, HEK293 tox inconclusive
Cc1ccc([S+](=O)([O-])N2CCCC(C(=O)N3CCC(N4Cc5cccn5C4=O)CC3)C2)cc1 (centres undefined)	3T3 cytotox inconclusive, HEK293 tox 45µM (no result: hNpr1 antagonist, Luciferase inh)
CC(=O)N1CCC(NC[C@@H]2C=C(C)[C@H](Cc3nc4ccc(F)cc4[nH]3)C[C@H]2C(C)C)CC1	3T3 cytotox 79µM, HEK293 tox inconclusive
CCC1=C(C(=O)OC)C(c2ccc(C)cc2C)N2C(CC(=O)N3CCCC3)=CSC2=N1 (centres undefined)	hNpr1 antagonist inconclusive, HEK293 tox inconclusive
CC(=O)N1CC(C(=O)NC(C)c2ccccc2)CC(c2cccc(C)c2)C1 (centres undefined)	none
O=C(CN1CC2CC(C1)[C@H]1CCCC(=O)N1C2)NC1CCCCC1 (some centres undefined)	none
COc1ccc(CNC(=O)CC2CCCN(c3cn[nH]c(=O)c3)C2)cc1 (centres undefined)	none
CN(C(=O)c1cc2ccccc2oc1=O)C1CCCN(CCCc2ccccc2)C1 (centres undefined)	3T3 cytotox 39.8µM, HEK293 tox inconclusive
CCC(=O)N1CCCN(CCN(C)C)c2ccccc21	none
Cc1ccc(Nc2ccnc(N3CCN(C(=O)c4ccccc4C)CC3)n2)cc1	3T3 cytotox 35.5µM, HEK293 tox 39.8µM (no result: hNpr1 antagonist, Luciferase inh)
COCCNC(=O)CCc1ccc2c(c1)CN(C(=O)NC(C)C)CCO2	none
CCn1c(CN2CCCN(c3ncccn3)CC2)nnc1C1CC(N)C1 (centres undefined)	GPT2 inhibitor inconclusive
O=C(NCCc1ccccc1F)c1nc2sccn2c1-c1ccc(C(F)(F)F)cc1	3T3 cytotox 28µM, GPT2 inhibitor inconclusive, HEK293 tox 25µM (no result: hNpr1 antagonist, Luciferase inh)
Cc1ccc2nc(CO[C@H]3CN(Cc4ccc(Cl)cc4)C[C@H]3F)[nH]c2c1	3T3 cytotox inconclusive, hNpr1 antagonist inconclusive, HEK293 tox 89µM
Cc1ccc(S(=O)(=O)N[C@H]2CC(C)(C)[C@@H]3C[C@@](C)(O)CC[C@]23CCC(=O)NCCc2c[nH]c3ccccc23)cc1	3T3 cytotox 79µM, HEK293 tox inconclusive
Cc1nn2c(c1-c1ccccc1C(C)C)N(Cc1ccc(F)cc1)CCC2	3T3 cytotox 28µM, HEK293 tox 50µM
CC(C)(C)C(=O)N1CC[C@@H](CC(=O)O)[C@@H](CC2=NCCc3ccc(C(C)(C)C)cc32)C1	3T3 cytotox 100µM
Cc1cccc(C(=O)N2CCN(C(=O)c3nnn4c3COC(c3ccc(Cl)cc3)C4)CC2)c1 (centres undefined)	HEK293 tox inconclusive
O=C(NCc1ccc(F)cc1)[C@@H]1C[C@@H](c2ccc(F)cc2)N([S+](=O)([O-])c2ccccc2)C1	3T3 cytotox inconclusive, HEK293 tox inconclusive
Cc1ccc(CN2CCc3nc(C(=O)Nc4cccnc4)oc3CC2)cc1	3T3 cytotox inconclusive, hNpr1 antagonist inconclusive, Luciferase inh inconclusive, HEK293 tox inconclusive
COc1cccc([S+](=O)([O-])N2CCC(N3C(=O)c4c(c(C)nn4-c4ccccc4)C3C)CC2)c1 (centres undefined)	none (no result: hNpr1 antagonist, Luciferase inh, GPT2 inhibitor)
CCN1c2cc(C(=O)Nc3ccc(Oc4ccccc4)cc3)ccc2C(=O)N2CCCCC21 (centres undefined)	3T3 cytotox 31.6µM, HEK293 tox inconclusive
Cn1cc(-c2cnc(Nc3cnccn3)c3c2CCO3)cn1	3T3 cytotox inconclusive, Luciferase inh inconclusive
CC(c1nccs1)N(C)C(=O)c1csc2nc(-c3ccccc3Cl)cn12 (centres undefined)	3T3 cytotox 50µM, Luciferase inh inconclusive, HEK293 tox 22µM
CN(C)Cc1c(C(=O)NCCOc2ccc(C(=O)NO)cc2)oc2ccccc12	GPT2 inhibitor 31µM! (no result: 3T3 cytotox, hNpr1 antagonist, Luciferase inh, HEK293 tox)
O=C(CC1CCCCC1)NCc1nnc2c(-c3nc(C4CC4)no3)cccn12	none
O=C(NCCCc1ccccc1)c1nc2sccn2c1-c1ccc(F)cc1	3T3 cytotox inconclusive, HEK293 tox 100µM (no result: hNpr1 antagonist, Luciferase inh)
CCOC(=O)C1CCCN(C(=O)C2CC(c3ccccc3)CN(C(=O)c3cccc(F)c3)C2)C1 (centres undefined)	3T3 cytotox inconclusive, HEK293 tox inconclusive
CCc1ccc(C2CC(C(=O)NC(C)c3ccccc3)CN(C(=O)c3ccoc3)C2)cc1 (centres undefined)	3T3 cytotox 32µM, HEK293 tox inconclusive
COc1ccccc1-c1ccc(C(=O)N2CCC(C(=O)NCc3ccc(C(F)(F)F)cc3)CC2)cc1	3T3 cytotox inconclusive, HEK293 tox 35µM (no result: hNpr1 antagonist, Luciferase inh)
